# Source: ChEMBL document CHEMBL3988442, “University of Dundee, Small-Polar-MMV Screening Library” (2021)
# Out of some 53,000 compounds screened, about 900 (1.7%) showed an effect of 50% or more. Shown is part of a subset that was picked to be rich in strong results.
# Tested on: Mycobacterium tuberculosis
# Assay: Cornell - Phenotypic assay to identify agents that inhibit growth of Mycobacterium tuberculosis
# Format: functional
# Parameters: scale not given: direction of the effect not stated beside the values
# Settings: 10 mM as filed; unlikely as a test dose
row,Compound,Percent Effect
1,CC(C)c1cc(C(=O)N2CCN(Cc3ccsc3)CC2)n[nH]1,50.59%
2,COCC1CN(Cc2ccccn2)Cc2cn(C)nc21.O=C(O)C(F)(F)F.O=C(O)C(F)(F)F.O=C(O)C(F)(F)F (configuration not stated),31.55%
3,Cc1ccc(-n2cc(S(=O)(=O)Nc3cccc(C(=O)O)c3C)cn2)cc1,9.419%
4,CCS(=O)(=O)Nc1ccc(C(=O)NCCCN2CCCC2)cc1,-15.51%
5,CCNC(=O)N1CCc2ccc(NC(=O)C(C)c3ccsc3)cc21 (configuration not stated),-7.199%
6,Cc1cc2[nH]c(O)nc2cc1NCc1ccccc1,38.01%
7,Cc1cc(CN2CCN(S(=O)(=O)c3c(C)c(Cl)cc(C)c3Cl)CC2)on1,15.46%
8,CN(C)CCOC1CC2(CCN(c3cnccn3)CC2)c2ccccc21.O=C(O)C(F)(F)F (configuration not stated),-38.38%
9,COCC(=O)N(Cc1ccc2cc[nH]c2c1)C1CC1,57.03%
10,COCc1nc2cc(NCc3ccc(C)o3)ccc2o1,107.3%
11,Cc1[nH]c2nc(CNc3ccccc3Cl)nn2c(=O)c1C,13.95%
12,CCCc1cncnc1N1CCC(NCc2ccc(O)cc2)CC1,28.01%
13,CN(C(=O)c1ccon1)[C@@H]1CCC[C@@H](Oc2ccccc2)[C@@H]1O,-13.46%
14,Cc1nc(N(C)C)cc(C2(C)CCCNC2)n1 (configuration not stated),54.11%
15,Cc1cc(C2CCCN2CCCc2nc3ccccc3o2)on1 (configuration not stated),56.86%
16,CCCN1C[C@H]2CC[C@@H]1CN(Cc1ccc(Cn3cccn3)cc1)C2,-2.42%
17,CNC(=O)c1cc(NC(=O)NC(C)CCc2cccn2C)ccc1F (configuration not stated),-1.57%
18,CCOc1ccccc1CCNC(=O)NCC(O)c1ccsc1 (configuration not stated),26.35%
19,Cc1nc([C@@H]2C[C@@H]3CCN(C(=O)Cc4cccc(F)c4)C[C@H]3O2)no1,16.61%
20,CCCN(CC(F)(F)F)S(=O)(=O)c1cc(C(N)=O)n(C)c1,-26.73%
21,Fc1ccc(C2CCCN2Cc2nnnn2C2CC2)cc1 (configuration not stated),-22.59%
22,Cn1cc(-c2csc(N3CCN(C(=O)OC(C)(C)C)CC3)n2)cn1,78.03%
23,Cc1occc1-c1nc(NC2CCCC2)ncc1-c1ccccn1,85.8%

row,Compound,Percent Effect
1,CC(C)N(C)S(=O)(=O)N(C)Cc1ccc2c(c1)OCO2,-6.095%
2,CC(C)N1CC[C@@](C)(O)[C@H](n2ccc(=O)[nH]c2=O)C1,-3.084%
3,COCCn1c2c(ccc1=O)CCN(C(=O)C1CC=CC1)CC2,18.02%
4,Cc1ccc(N2CCCC3(COCCN(c4nccs4)C3)C2)nn1.O=C(O)C(F)(F)F.O=C(O)C(F)(F)F (configuration not stated),20.96%
5,NC(=O)NC(=O)CNC1(c2ccc(Cl)cc2)CCCC1,4.44%
6,COc1ccc(NC(=O)Cn2c(=O)nc(N)c3cc(C)sc32)cc1,0.3474%
7,CN(C)CCN1CC(C(=O)N(C)Cc2cc3cc(F)ccc3[nH]2)CC1=O (configuration not stated),29.76%
8,NC(c1ccccc1)c1ccc(OC(F)F)cc1 (configuration not stated),11.06%
9,O=C(c1ncccn1)N1C[C@@H]2CC[C@H](Oc3cccc(F)c3)[C@@H]2C1,15.44%
10,CCCSc1ncccc1C(=O)NCc1ccc(N(C)C)cc1,-11.44%
11,CCOc1cccc2c1OCC(C(=O)NS(=O)(=O)c1cccs1)=C2,19.94%
12,C[C@@H]1CN(C2CCN(Cc3nn(C)c4cccc(Cl)c34)CC2)C[C@H](C)O1,-20.95%
13,Cc1cccc(=O)n1CCC(=O)N1CC[C@@](O)(C2CCC2)[C@H](C)C1,13.12%
14,Cc1ccc(NC2CCN(C(=O)Cc3cccs3)CC2)nn1,-3.843%
15,CC(OCC1CC1)C(=O)Nc1nccn1Cc1ccccc1 (configuration not stated),51.13%
16,Cc1nnc(NCc2ccc(N3CCC(CO)CC3)cc2)c(C#N)c1C,-12.64%
17,N#Cc1nccnc1N1CCC(COCc2ccccc2)C1 (configuration not stated),4.332%
18,CC(=O)Nc1nc(C(=O)NC(C)c2ccncc2)cs1 (configuration not stated),-46.84%
19,Cn1cc(-c2cnc(N3CCCC3)nc2)cc1C(=O)O,95.84%
20,COCC(=O)N1CCN(S(=O)(=O)c2cccs2)[C@H]2CS(=O)(=O)C[C@H]21,5.268%
21,CSCCC1c2nc[nH]c2CCN1Cc1ccccc1C(F)(F)F (configuration not stated),2.921%
22,O=C1C(Nc2nccn3cnnc23)CCN1c1cccc(Cl)c1 (configuration not stated),-12%
23,O=C1NCC2(CCCN(c3ncnc4c3CCC4)CC2)O1 (configuration not stated),11.26%

row,Compound,Percent Effect
1,Cn1nc(CN2CCCN(C3CCCC3)CC2)c2c(Cl)cccc21,60.03%
2,COc1cccc(-c2nc(CNC(C)Cn3cccn3)cs2)c1 (configuration not stated),32.64%
3,CCCc1nc(N2CCCCCC2)c2c(n1)c(C)nn2CC,68.4%
4,CCc1nc2ccccc2c(=O)n1CC1(O)CCN(CC(=O)OC)CC1,13.86%
5,COC(=O)Nc1cccc(C(=O)N(C)Cc2cccc(O)c2)c1,16.47%
6,FC1(F)CCN(Cc2cccnc2)CC12CCN(c1ccccn1)C2.O=C(O)C(F)(F)F.O=C(O)C(F)(F)F.O=C(O)C(F)(F)F (configuration not stated),-7.439%
7,Cc1cc(C(=O)N(C)CCN(C)C(=O)OC(C)(C)C)oc1C,-8.303%
8,Cc1ccccc1OCC1CCCN(c2cc(N)nc(N)n2)C1 (configuration not stated),79.75%
9,CCCn1ncc(-c2ccnc(NC3CCCc4ccccc43)n2)c1C (configuration not stated),50.48%
10,COCCC(=O)N1CCCC1c1nc(C)c2c(n1)N(C)C(=O)CC2 (configuration not stated),9.481%
11,COc1c(Br)c(C(=O)NC2CC2)nn1C,20.51%
12,Cc1occc(=O)c1OCC(=O)N1CCN(c2ccccc2)CC1,32.32%
13,Cc1ncncc1C(=O)N1CCOC(C(=O)NC2CCCC2)C1 (configuration not stated),-44.04%
14,Cc1cc(C(=O)Nc2cccn(Cc3ccc(F)cc3)c2=O)no1,24.65%
15,O=C(NS(=O)(=O)c1cccnc1)C1CC(c2ccccc2)=NO1 (configuration not stated),35.93%
16,COc1ccc2c(c1)C(=O)N(C)C1(CCN(C(=O)OC(C)(C)C)CC1)N2,105.8%
17,Cc1noc(Cl)c1CC(=O)N1CCCC1Cn1cccn1 (configuration not stated),17.08%
18,O=C(NCC1(O)COCCN(Cc2cccc(O)c2)C1)c1ccccn1 (configuration not stated),-47.38%
19,c1cc(-c2ccc3c(c2)C2(CC3)CCN(c3nncs3)CC2)ccn1,26.32%
20,CC1CCN(S(=O)(=O)NC(C)Cc2ccco2)CC1 (configuration not stated),45%
21,Br.O=C(CN(C1=NCCCCC1)c1ccc(Cl)cc1)c1ccccc1,14.11%
